# “And” between values parts separate entries of the source, which are not always exact repeats. Equal values may be shown once. Records with an inconclusive call do not appear. The source made the active and inactive calls. The calls were made as follows: active = hit-call score of the fitted dose curve at least 0.9, where 1 is the maximum; inconclusive = response in the unintended direction; inactive = score below 0.9.
# How the values were obtained:
# [1] = biological target: human CYP4F12, CYP4F12 (gene 66002) (UniProt Q9HCS2); experiment: NVS_ADME_hCYP4F12: NovaScreen (NVS) CYP450-related Enzyme Activity (ADME) Assay for human CYP4F12 (AID 2283111)
# Chain of human CYP4F12, CYP4F12 (gene 66002) (Q9HCS2 whole entry, looked up): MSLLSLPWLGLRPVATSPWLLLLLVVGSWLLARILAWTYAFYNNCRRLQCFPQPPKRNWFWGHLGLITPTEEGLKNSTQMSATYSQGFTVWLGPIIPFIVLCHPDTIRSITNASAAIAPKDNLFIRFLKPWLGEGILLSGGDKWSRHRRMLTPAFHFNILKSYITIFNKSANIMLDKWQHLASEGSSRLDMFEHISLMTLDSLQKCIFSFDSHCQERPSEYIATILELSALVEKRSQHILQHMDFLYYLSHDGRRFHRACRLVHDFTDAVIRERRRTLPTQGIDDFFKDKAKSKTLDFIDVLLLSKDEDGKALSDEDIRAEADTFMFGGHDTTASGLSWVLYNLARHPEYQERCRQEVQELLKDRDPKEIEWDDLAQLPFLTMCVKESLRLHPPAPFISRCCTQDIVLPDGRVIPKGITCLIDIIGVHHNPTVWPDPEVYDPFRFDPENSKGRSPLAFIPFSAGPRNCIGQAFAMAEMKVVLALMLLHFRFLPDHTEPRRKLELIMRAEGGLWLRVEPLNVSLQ
# In short: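 Cell-free fluorescence assay of recombinant human CYP4F12 activity on a specific substrate, read 0.5 h after dosing. Primary screen in duplicate at 10 uM, then concentration series for actives; loss of signal fitted against acetonitrile negative control.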
# [2] = biological target: human AMP-activated Protein Kinase, alpha 1 (AMPKa1), PRKAA1 (gene 5562) (UniProt Q13131); experiment: NVS_ENZ_hAMPKa1: NovaScreen (NVS) Enzymatic Assay for human AMP-activated Protein Kinase, alpha 1 (AMPKa1) (AID 2283130)
# Chain of human AMP-activated Protein Kinase, alpha 1 (AMPKa1), PRKAA1 (gene 5562) (Q13131 whole entry, looked up): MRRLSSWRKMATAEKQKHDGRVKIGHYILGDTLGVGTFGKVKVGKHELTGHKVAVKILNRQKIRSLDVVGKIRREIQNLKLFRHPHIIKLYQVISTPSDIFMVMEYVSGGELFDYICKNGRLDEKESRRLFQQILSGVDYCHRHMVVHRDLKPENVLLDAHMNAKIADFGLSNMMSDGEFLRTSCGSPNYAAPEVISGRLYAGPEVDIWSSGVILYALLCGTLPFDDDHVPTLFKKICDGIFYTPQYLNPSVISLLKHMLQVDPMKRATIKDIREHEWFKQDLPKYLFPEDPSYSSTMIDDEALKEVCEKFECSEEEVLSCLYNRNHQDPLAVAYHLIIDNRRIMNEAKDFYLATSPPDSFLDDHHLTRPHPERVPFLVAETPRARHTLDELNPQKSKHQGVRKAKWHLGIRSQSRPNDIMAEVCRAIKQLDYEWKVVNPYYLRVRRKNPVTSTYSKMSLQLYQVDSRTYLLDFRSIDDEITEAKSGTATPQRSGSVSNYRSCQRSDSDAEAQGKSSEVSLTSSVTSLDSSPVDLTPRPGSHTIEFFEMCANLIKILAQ
# In short: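 Recombinant human AMPKα1 activity was measured cell-free by fluorescent substrate conversion with electrophoretic mobility-shift separation, 1 h after dosing. Duplicate single-point screening was at 25 uM; actives (≥30% inhibition) were retested in concentration-response up to 50 uM.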
# [3] = biological target: human Acetylcholinesterase (AChE), ACHE (gene 43) (UniProt P22303); experiment: NVS_ENZ_hAChE: NovaScreen (NVS) Enzymatic Assay for human Acetylcholinesterase (AChE) (AID 2283129)
# Chain of human Acetylcholinesterase (AChE), ACHE (gene 43) (P22303 whole entry, looked up): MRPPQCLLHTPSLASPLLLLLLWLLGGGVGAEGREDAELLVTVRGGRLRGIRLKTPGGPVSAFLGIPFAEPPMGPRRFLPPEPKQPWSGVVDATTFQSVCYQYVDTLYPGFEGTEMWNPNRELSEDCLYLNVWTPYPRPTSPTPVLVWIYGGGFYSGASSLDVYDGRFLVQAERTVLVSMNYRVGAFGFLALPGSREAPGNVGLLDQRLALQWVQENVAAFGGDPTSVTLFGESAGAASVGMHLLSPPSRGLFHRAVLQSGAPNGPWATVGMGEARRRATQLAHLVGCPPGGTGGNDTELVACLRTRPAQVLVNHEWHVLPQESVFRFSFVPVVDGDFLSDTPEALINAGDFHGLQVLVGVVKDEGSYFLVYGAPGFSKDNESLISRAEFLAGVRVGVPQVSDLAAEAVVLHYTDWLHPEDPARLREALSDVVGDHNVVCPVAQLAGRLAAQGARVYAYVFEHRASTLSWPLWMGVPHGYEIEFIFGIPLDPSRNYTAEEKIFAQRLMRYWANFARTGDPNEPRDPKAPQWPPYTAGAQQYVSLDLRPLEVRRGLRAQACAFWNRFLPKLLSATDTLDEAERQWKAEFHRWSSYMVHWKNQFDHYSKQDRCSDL
# In short: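 Cell-free colorimetric enzyme-activity assay; compounds read 0.33 hour after dosing, loss of signal vs DMSO baseline. Primary screen in duplicate at 25 uM single concentration, with active compounds retested in concentration series.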
# rat CYP2B1, gene 24300 = experiment: NVS_ADME_rCYP2B1: NovaScreen (NVS) CYP450-related Enzyme Activity (ADME) Assay for rat CYP2B1 (AID 2283117)
# In short: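 Recombinant rat CYP2B1 with fluorogenic substrate, read at 0.75 h. Primary screen in duplicate at 10 uM; compounds meeting threshold (e.g., 30% inhibition) re-run in concentration-response up to 20 uM. Fitted against acetonitrile control.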
# [4] = biological target: rat Monoamine Oxidase, MAO-B, Central (MAOBC), Maob (gene 25750) (UniProt P19643); experiment: NVS_ENZ_rMAOBC: NovaScreen (NVS) Enzymatic Assay for rat Monoamine Oxidase, MAO-B, Central (MAOBC) (AID 2283238)
# Chain of rat Monoamine Oxidase, MAO-B, Central (MAOBC), Maob (gene 25750) (P19643 whole entry, looked up): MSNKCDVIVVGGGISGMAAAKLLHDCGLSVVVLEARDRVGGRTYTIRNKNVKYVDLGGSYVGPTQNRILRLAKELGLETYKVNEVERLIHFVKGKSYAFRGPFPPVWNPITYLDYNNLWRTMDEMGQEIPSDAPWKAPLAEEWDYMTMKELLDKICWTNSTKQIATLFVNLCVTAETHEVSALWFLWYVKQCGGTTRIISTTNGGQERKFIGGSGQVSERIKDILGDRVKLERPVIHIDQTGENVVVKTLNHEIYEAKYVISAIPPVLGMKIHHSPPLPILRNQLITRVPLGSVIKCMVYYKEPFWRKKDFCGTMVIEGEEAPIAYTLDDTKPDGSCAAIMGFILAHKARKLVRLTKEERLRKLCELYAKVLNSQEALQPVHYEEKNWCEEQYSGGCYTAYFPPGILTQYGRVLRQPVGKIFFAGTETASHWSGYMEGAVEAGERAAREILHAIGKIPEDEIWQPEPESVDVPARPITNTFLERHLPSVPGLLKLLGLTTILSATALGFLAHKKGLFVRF
# In short: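 MAO-B activity in rat brain tissue preparation, cell-free, measured radiometrically by scintillation counting 1.17 h after dosing. Screened in duplicate at 25 uM; actives then in concentration-response up to 50 uM. Loss of signal versus DMSO scored.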
# [5] = system: rat Monoamine Oxidase, MAO-A, Central (MAOAC), gene 29253; experiment: NVS_ENZ_rMAOAC: NovaScreen (NVS) Enzymatic Assay for rat Monoamine Oxidase, MAO-A, Central (MAOAC) (AID 2283243);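 also: potency refers to inhibition seen as signal drop below DMSO baseline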
# In short: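 Rat brain tissue extract served as the cell-free enzyme source; activity was measured by radiometric scintillation counting 1.5 hours after compound addition. Loss of signal relative to DMSO baseline indicated inhibition; primary screen at 25 uM in duplicate.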
# [6] = biological target: Norway rat Vesicular Monoamine Transporter (VMAT2), neurotransmitter transporter, Slc18a2 (gene 25549) (UniProt Q01827); experiment: NVS_TR_rVMAT2: NovaScreen (NVS) Transporter Assay for Norway rat Vesicular Monoamine Transporter (VMAT2), neurotransmitter transporter (AID 2283376);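 also: actives lower the bound radioligand signal below the DMSO level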
# In short: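 Radioligand displacement binding on rat forebrain tissue preparation, filter-based scintillation read-out 1 hour after dosing. Primary screen in duplicate at 25 uM, then concentration series for actives; loss of signal versus DMSO.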
# [7] = biological target: human Aurora Kinase A - serine/threonine-protein Kinase 6 (AurA), AURKA (gene 6790) (UniProt O14965); experiment: NVS_ENZ_hAurA: NovaScreen (NVS) Enzymatic Assay for human Aurora Kinase A - serine/threonine-protein Kinase 6 (AurA) (AID 2283142)
# In short: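 Cell-free enzymatic assay with human Aurora A, 1 hour after dosing. Fluorescent substrate turnover detected after electrophoretic mobility shift separation of substrate and product. Screened at 25 uM, actives retested in concentration-response up to 50 uM.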
# [8] = biological target: human Epidermal Growth Factor Receptor (EGFR), EGFR (gene 1956) (UniProt P00533); experiment: NVS_ENZ_hEGFR: NovaScreen (NVS) Enzymatic Assay for human Epidermal Growth Factor Receptor (EGFR) (AID 2283151)
# Chain of human Epidermal Growth Factor Receptor (EGFR), EGFR (gene 1956) (P00533 whole entry, looked up): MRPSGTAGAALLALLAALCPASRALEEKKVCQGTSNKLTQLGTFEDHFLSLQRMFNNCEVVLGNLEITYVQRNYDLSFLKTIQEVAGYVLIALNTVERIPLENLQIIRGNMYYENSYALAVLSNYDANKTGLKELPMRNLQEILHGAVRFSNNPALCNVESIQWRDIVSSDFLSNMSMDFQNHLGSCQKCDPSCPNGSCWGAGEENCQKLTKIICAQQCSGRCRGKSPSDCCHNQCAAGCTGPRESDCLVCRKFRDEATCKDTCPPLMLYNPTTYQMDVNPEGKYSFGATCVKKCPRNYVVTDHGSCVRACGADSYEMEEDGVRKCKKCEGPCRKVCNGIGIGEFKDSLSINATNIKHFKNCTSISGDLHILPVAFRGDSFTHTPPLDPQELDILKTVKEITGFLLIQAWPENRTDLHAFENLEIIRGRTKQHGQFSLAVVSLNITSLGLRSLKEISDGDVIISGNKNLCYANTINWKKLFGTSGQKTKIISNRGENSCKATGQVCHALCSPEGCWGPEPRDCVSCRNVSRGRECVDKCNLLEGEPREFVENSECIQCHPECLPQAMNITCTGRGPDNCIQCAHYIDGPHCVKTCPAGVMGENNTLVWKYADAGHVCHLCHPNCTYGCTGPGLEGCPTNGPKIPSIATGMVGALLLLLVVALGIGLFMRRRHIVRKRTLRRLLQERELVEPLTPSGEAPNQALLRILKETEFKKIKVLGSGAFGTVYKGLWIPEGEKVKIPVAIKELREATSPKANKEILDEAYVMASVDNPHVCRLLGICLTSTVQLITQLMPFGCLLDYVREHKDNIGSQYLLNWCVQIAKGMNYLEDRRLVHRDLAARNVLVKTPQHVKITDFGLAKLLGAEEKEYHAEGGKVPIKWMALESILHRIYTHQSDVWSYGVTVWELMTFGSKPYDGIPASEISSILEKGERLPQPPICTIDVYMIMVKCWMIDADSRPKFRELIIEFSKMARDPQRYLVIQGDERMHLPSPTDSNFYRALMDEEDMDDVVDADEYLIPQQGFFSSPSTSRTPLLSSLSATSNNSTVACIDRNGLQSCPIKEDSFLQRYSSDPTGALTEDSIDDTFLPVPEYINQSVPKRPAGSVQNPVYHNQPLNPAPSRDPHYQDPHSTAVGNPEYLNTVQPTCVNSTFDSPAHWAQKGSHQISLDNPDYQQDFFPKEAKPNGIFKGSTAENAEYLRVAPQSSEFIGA
# In short: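 Cell-free kinase assay, fluorescence plus electrophoretic mobility shift separating substrate and product, read 1 hour after dosing; loss of signal vs DMSO. Duplicate screen at 25 uM, then concentration-response to 50 uM.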
# [9] = biological target: human Ephrin type-B Receptor 2 (EphB2), EPHB2 (gene 2048) (UniProt P29323); experiment: NVS_ENZ_hEphB2: NovaScreen (NVS) Enzymatic Assay for human Ephrin type-B Receptor 2 (EphB2) (AID 2283156)
# Chain of human Ephrin type-B Receptor 2 (EphB2), EPHB2 (gene 2048) (P29323 whole entry, looked up): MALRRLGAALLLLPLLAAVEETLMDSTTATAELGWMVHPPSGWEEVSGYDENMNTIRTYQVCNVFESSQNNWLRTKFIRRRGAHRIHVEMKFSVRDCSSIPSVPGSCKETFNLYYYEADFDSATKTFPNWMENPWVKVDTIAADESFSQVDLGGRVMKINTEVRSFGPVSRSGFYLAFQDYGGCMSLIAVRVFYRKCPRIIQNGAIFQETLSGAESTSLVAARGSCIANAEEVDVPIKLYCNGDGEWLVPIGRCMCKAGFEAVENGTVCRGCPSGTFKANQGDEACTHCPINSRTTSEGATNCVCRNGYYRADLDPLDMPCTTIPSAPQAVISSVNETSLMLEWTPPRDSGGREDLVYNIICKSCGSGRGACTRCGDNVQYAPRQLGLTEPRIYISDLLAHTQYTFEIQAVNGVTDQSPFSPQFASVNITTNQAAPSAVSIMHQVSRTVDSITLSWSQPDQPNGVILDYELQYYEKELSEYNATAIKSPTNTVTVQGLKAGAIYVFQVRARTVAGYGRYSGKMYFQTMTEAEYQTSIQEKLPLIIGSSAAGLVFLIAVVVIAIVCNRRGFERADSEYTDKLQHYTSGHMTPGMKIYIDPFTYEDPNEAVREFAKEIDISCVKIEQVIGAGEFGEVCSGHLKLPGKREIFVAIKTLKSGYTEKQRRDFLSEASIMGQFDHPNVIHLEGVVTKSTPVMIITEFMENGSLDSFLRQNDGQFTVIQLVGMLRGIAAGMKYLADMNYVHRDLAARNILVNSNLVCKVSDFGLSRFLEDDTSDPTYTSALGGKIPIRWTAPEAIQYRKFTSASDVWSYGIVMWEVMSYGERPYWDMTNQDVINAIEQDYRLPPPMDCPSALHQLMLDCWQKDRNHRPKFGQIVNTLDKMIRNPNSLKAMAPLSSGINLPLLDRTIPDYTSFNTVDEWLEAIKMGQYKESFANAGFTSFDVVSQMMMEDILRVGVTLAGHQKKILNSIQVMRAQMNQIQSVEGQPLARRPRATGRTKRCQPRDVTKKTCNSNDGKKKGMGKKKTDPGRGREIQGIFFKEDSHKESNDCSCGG
# In short: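 Recombinant kinase with fluorescent substrate, product separated by electrophoretic mobility shift, read 1 h after dosing. Duplicate 25 uM screen, then singleton concentration-response to 50 uM max; loss of signal versus DMSO.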
# [10] = biological target: human p21 Activated Kinase 4 (PAK4), PAK4 (gene 10298) (UniProt O96013); experiment: NVS_ENZ_hPAK4: NovaScreen (NVS) Enzymatic Assay for human p21 Activated Kinase 4 (PAK4) (AID 2283189)
# In short: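 Cell-free recombinant human PAK4 activity assay; fluorescent substrate and product separated by electrophoretic mobility shift, read 1 h after dosing. Initially tested in duplicate at 25 uM, relative to DMSO baseline.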
# [11] = biological target: rat Monoamine Oxidase, MAO-B, Peripheral (MAOBP), Maob (gene 25750) (UniProt P19643); experiment: NVS_ENZ_rMAOBP: NovaScreen (NVS) Enzymatic Assay for rat Monoamine Oxidase, MAO-B, Peripheral (MAOBP) (AID 2283242)
# Chain of rat Monoamine Oxidase, MAO-B, Peripheral (MAOBP), Maob (gene 25750) (P19643 whole entry, looked up): as the sequence (P19643 whole entry, looked up) above
# [12] = biological target: human Fibroblast Growth Factor Receptor 1 (FGFR1), FGFR1 (gene 2260) (UniProt P11362); experiment: NVS_ENZ_hFGFR1: NovaScreen (NVS) Enzymatic Assay for human Fibroblast Growth Factor Receptor 1 (FGFR1) (AID 2283159)
# In short: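 Cell-free recombinant kinase with fluorescent substrate, product separated by electrophoretic mobility shift; read 1 hour after dosing, loss of signal relative to DMSO. Initial screen in duplicate at 25 uM, actives followed in concentration series.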
# [13] = biological target: Protein deacetylase HDAC6 (Homo sapiens) (UniProt Q9UBN7); experiment: NVS_ENZ_hHDAC6: NovaScreen (NVS) Enzymatic Assay for human Histone Deacetylase 6 (HDAC6) (AID 2283164)
# In short: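 Recombinant human HDAC6 with fluorescent substrate, 1 h; product separated from substrate by electrophoretic mobility shift. Primary screen in duplicate at 25 uM; actives retested singly in concentration-response up to 50 uM, fitted relative to DMSO.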
# [14] = biological target: human Phosphatase and Tensin Homolog (PTEN), PTEN (gene 5728) (UniProt P60484); experiment: NVS_ENZ_hPTEN: NovaScreen (NVS) Enzymatic Assay for human Phosphatase and Tensin Homolog (PTEN) (AID 2283203)
# Chain of human Phosphatase and Tensin Homolog (PTEN), PTEN (gene 5728) (P60484 whole entry, looked up): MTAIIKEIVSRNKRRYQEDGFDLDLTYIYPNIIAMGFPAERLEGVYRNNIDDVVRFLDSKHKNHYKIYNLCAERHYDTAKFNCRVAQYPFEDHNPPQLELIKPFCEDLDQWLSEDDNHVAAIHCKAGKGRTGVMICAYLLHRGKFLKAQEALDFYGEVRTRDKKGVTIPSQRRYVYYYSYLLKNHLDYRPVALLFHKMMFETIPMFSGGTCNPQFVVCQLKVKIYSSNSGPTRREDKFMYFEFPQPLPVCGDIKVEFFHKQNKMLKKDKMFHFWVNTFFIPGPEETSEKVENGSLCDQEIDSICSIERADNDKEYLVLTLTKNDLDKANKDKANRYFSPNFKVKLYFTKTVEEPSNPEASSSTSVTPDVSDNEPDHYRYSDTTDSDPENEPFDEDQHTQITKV
# In short: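 Cell-free recombinant human PTEN with fluorescent substrate; product separated by electrophoretic mobility shift and read by fluorescence 1 h after dosing. Primary screen in duplicate at 25 uM, actives followed in concentration series versus DMSO.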
# [15] = biological target: human Protein Tyrosine Phosphatase Non-receptor Type 2 (PTPN2), PTPN2 (gene 5771) (UniProt P17706); experiment: NVS_ENZ_hPTPN2: NovaScreen (NVS) Enzymatic Assay for human Protein Tyrosine Phosphatase Non-receptor Type 2 (PTPN2) (AID 2283207)
# In short: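 Cell-free recombinant enzyme with fluorescent substrate, product separated by electrophoretic mobility shift; read 1 h after dosing. Primary screen single concentration (25 uM) in duplicate; actives followed in concentration series; loss of signal versus DMSO.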
# [16] = biological target: human Raf-1 Proto-Oncogene, serine/threonine Kinase (RAF1), RAF1 (gene 5894) (UniProt P04049); experiment: NVS_ENZ_hRAF1: NovaScreen (NVS) Enzymatic Assay for human Raf-1 Proto-Oncogene, serine/threonine Kinase (RAF1) (AID 2283216)
# In short: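 Cell-free recombinant kinase with specific fluorescent substrate, product separated by electrophoretic mobility shift; read 1 h after dosing. Primary screen at 25 uM in duplicate; hits then run in concentration-response up to 50 uM, fitted as loss of signal versus DMSO.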
# [17] = ATG_M_32_XSP2: Attagene TRANS-FACTORIAL Multi-Species (XSP2) HepG2 Assay for M19 Transcription Factor (Internal Marker) (AID 2283826)
# In short: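 Transfected HepG2 (multiplexed GAL4-UAS reporters), 24 h chemical exposure, 3 nM 6-alpha-fluorotestosterone + 1.5 nM norgestrel added. RNA → oligo(dT) RT → PCR → 6-FAM primer extension → HpaI cut → CE. Fitted upward vs DMSO.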
compound,measurement,setting,value
CCOC(N)=O,outcome,[1],inactive
same,outcome,[2],inactive
CCCCC(CC)COC(=O)c1ccc(C(=O)OCC(CC)CCCC)cc1 (centres undefined),outcome,[3],inactive
O=c1c(-c2ccc(O)cc2)coc2cc(O)cc(O)c12,outcome,"rat CYP2B1, gene 24300",inactive
same,AC50,[4],31.1 µM (active) and 25 µM (active)
same,AC50,[5],10.6 µM (active) and 12.2 µM (active) and 2.7 µM (active)
same,outcome,[6],inactive
CN(C)C(=O)NC1(c2ccccc2)CCN(CCC[C@]2(c3ccc(Cl)c(Cl)c3)CCCN(C(=O)c3ccccc3)C2)CC1,AC50,[3],5.13 µM (active)
same,outcome,[2],inactive
same,outcome,[7],inactive
same,outcome,[8],inactive
same,outcome,[9],inactive
same,outcome,[10],inactive
same,outcome,[11],inactive
CCCCC(CC)COC(=O)CCCCCCCCC(=O)OCC(CC)CCCC (centres undefined),AC50,[3],16.7 µM (active)
CCN(C(=O)c1cc(C)cc(OC[C@H](C)Nc2ccncc2)c1)C(C)C,AC50,[3],6.7 µM (active)
CC(C)CCCCCCc1ccc(O)cc1,outcome,[1],inactive
same,outcome,[8],inactive
same,outcome,[12],inactive
same,outcome,[13],inactive
same,outcome,[14],inactive
same,outcome,[15],inactive
same,outcome,[16],inactive
same,outcome,[17],inactive

# Source: PubChem BioAssay (EPA / NIEHS)
